# PubChem BioAssay AID1906 (The Scripps Research Institute Molecular Screening Center, 2009)
# The whole screen tested about 300,000 compounds, of which about 1,500 (0.5%) were called active.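 Rule for the calls: active = inhibition above the mean of all tested compounds plus 3 SD, set per screening campaign (cut at about 17% in these data); inactive = the rest.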 The list comes from a sample in which actives are over-represented; it also holds similar structures and randomly drawn compounds.
# Test system: cathepsin L1 (Fasciola hepatica)
# Experiment: CTSL1 protease inhibition, fluke enzyme – biochemical, QFRET, fluorogenic peptide substrate, counter-screen for PFM18AAP inhibitor project, primary screen (AID 1906);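 note: 0% = plate median of test compound wells and 100% = 1 µM Z-Phe-Ala-diazomethylketone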
# Conditions: recombinant F. hepatica cathepsin L1, Z-Leu-Arg-MCA fluorescence; at 5.96 µM; hits give high values
row,SMILES,inhibition
1,CC(OC(=O)CNC(=O)c1cccc(F)c1)C(=O)NC1CCCCC1C (stereo unspecified),46.5% (active)
2,Cc1ccccc1NC(=O)c1ccc(COc2ccc3c(C)cc(=O)oc3c2)cc1,1.96% (inactive)
3,Cc1ccc(C)c(Cn2nnc3c(=O)[nH]c(C(=O)Nc4ccc(F)cc4)nc32)c1,0.39% (inactive)
4,Cc1nn(CC(=O)NC2CCCCC2)c(=O)c2cccn12,-0.36% (inactive)
5,COc1ccc(C(CCN(Cc2ccc(OC)c(OC)c2)C(=O)CCl)c2ccccc2)cc1 (stereo unspecified),59.9% (active)
6,CCOC(=O)C(C)n1nc(-c2ccccc2)c2ccccc2c1=O (stereo unspecified),3.78% (inactive)
7,C/C=C(\C)C(=O)NCCN1C2=NC[C@H](Cc3ccc(O)cc3)N2C[C@@H]1Cc1ccc(OC)cc1,-2.36% (inactive)
8,CCOC(=O)NC(=O)CSc1nnc(SCCC(=O)O)s1,-3.27% (inactive)
9,CCOC(=O)c1cc(NC(=O)c2cccnc2)ccn1,-0.7% (inactive)
10,O=C1CC2(CCN(C(=O)COc3ccc(F)cc3)CC2)Oc2ccccc21,-0.88% (inactive)
11,CC(C)CN(CC(C)C)CC(O)CN(c1ccccc1)S(=O)(=O)c1ccccc1[N+](=O)[O-] (stereo unspecified),4.97% (inactive)
12,CCOC(=O)C1=C(c2ccc(OC)cc2)C(=O)c2ccccc2C1=O,28.8% (active)
13,COC(=O)c1ccc(NC(=O)CSc2nnc(Cc3cccn3C)n2-c2ccc(F)cc2)cc1,6.5% (inactive)
14,CCCc1nnc(SCC(=O)Nc2ccc(C(=O)OCC)cc2)o1,22.8% (active)
15,Cc1ccccc1-c1ccc(Nc2ccc(C(=O)N3CCOCC3)cc2)nn1,0.35% (inactive)
16,Cc1cccc2nc(CNc3ccc(F)cc3)cn12,-0.43% (inactive)
17,O=C(CN1C(=O)c2ccccc2C1=O)NCc1ccc(C(=O)O)cc1,10.4% (inactive)
18,O=C(Nc1ccc(-c2nnc(-c3ccccc3)o2)cc1)C1CCCO1 (stereo unspecified),0.12% (inactive)
19,COc1ccc(CNC(=O)CCn2cccc2)cc1,17.3% (active)
20,Cc1ccc(C(=O)COC(=O)CCN2C(=O)C3C4CCC(C4)C3C2=O)cc1C (stereo unspecified),8.56% (inactive)
21,O=C(CCl)Nc1cccc(CP(=O)(c2ccccc2)c2ccccc2)c1,72% (active)

row,SMILES,inhibition
1,NC(=O)c1ccsc1NC(=O)COC(=O)Cc1n[nH]c(=O)c2ccccc12,2.85% (inactive)
2,C[C@@H](O)c1nc2ccccc2n1N,-3.93% (inactive)
3,Cc1cc(=O)[nH]c2nnnn12,0.51% (inactive)
4,COc1ccc(Cl)cc1C(=O)NCC#N,21% (active)
5,COc1ccccc1CCNC(=O)CN1C(=O)NC2(CCCC2)C1=O,-1.76% (inactive)
6,COCCCN(C(=S)Nc1c(C)cc(C)cc1C)C(C)c1ccncc1 (stereo unspecified),-2.52% (inactive)
7,Oc1oc(-c2ccccc2Br)nc1/C=N/c1ccccn1,53.9% (active)
8,Cc1ccc(C(=O)N2CCN(C(=O)N3CCOCC3)CC2)cc1,1.67% (inactive)
9,CN(C)C(CNC(=O)c1cccc(S(=O)(=O)Nc2ccc(Br)cc2)c1)c1ccco1 (stereo unspecified),-0.56% (inactive)
10,O=C1CCCCC1Sc1ccc(Cl)cc1[N+](=O)[O-] (stereo unspecified),-1.08% (inactive)
11,[2H]C(CCOS(N)(=O)=O)c1ccccc1 (stereo unspecified),1.8% (inactive)
12,Cc1cc(C)c(C#N)c(SCc2ccccc2C(=O)O)n1,-2.52% (inactive)
13,Cc1cc(CNC(=O)C2CCC(=O)N(CCc3ccc(Cl)cc3)C2)no1 (stereo unspecified),1.95% (inactive)
14,Cc1ccc2oc(=O)c3cnn(CC(=O)N4CCCCCC4)c3c2c1,-4.76% (inactive)
15,COCCN(C(=O)C(C)C)c1nnc(-c2ccc(C(C)(C)C)cc2)s1,3.51% (inactive)
16,O=C(NCc1cccc(Cl)c1)C1CCN(c2nnc(N3CCCC3=O)s2)CC1,-5.47% (inactive)
17,CCc1noc(C)c1C(=O)N1CCCC(N2CCN(c3ccc(F)cc3)CC2)C1 (stereo unspecified),-0.72% (inactive)
18,Cc1c(C(=O)OC(C)C)sc(NC(=O)c2cccnc2)c1C#N,2.51% (inactive)
19,COc1ccc(NC(=O)CN2C(=O)COc3ccc(S(=O)(=O)N4CCOCC4)cc32)cc1,-1.53% (inactive)
20,COCCn1c(N)c(N(Cc2ccccc2)C(=O)C2CCCCC2)c(=O)[nH]c1=O,3.45% (inactive)
